Our source for the outcome and AC50 values is PubChem BioAssay (EPA / NIEHS).

Active and inactive are the calls of the source. Rule for the calls: active = hit-call score of the fitted dose curve at least 0.9, where 1 is the maximum; inactive = score below 0.9.

The assay can be described thus: CEETOX_H295R_CORTIC: CeeTox H295R High-throughput Steroidogenesis Assay for Corticosterone (CORTIC) (AID 2283437).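 Note: corticosterone secreted into medium quantified by mass spectrometry.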 To be noted: actives raise or lower the signal. The method, then:
CEETOX_H295R is a cell-based, multiplexed-readout assay that uses H295R, a human adrenal gland cell line, with measurements taken at 48 hours after chemical dosing in a 96-well plate.CEETOX_H295R_CORTIC is one of 23 assay component(s) measured or calculated from the CEETOX_H295R assay. It is designed to make measurements of hormone induction, a form of inducible reporter, as detected with absorbance signals by HPLC-MS-MS technology.Data from the assay component CEETOX_H295R_CORTIC was analyzed into 1 assay endpoint. This assay endpoint, CEETOX_H295R_CORTIC, was analyzed with bidirectional fitting relative to DMSO as the negative control and baseline of activity. Using a type of inducible reporter, gain or loss-of-signal activity using HPLC-MS-MS was used to understand synthesis of Corticosterone in H295R cell line at 48hr of chemical exposure. To generalize the intended target to other relatable targets, this assay endpoint is annotated to the steroid hormone intended target family, where the subfamily is glucocorticoids.
Cell culture and media preparation procedures were conducted in accordance with OECD Test No. 456 guidelines, with minor modifications. H295R cells (ATCC CRL-2128) were expanded for 5 passages and frozen in batches in liquid nitrogen. Prior to the steroidogenesis assay, H295R cells were thawed and passed at least 4 times. The maximum passage was 10. Cells were maintained in a 1:1 mixture of DMEM/F12 supplemented with 5ml/L ITS+ Premix (BD Bioscience) and 12.5 ml/L Nu-Serum (BD Bioscience). After seeding cells into 96-well plates at 50-60% confluency, cells were allowed to adhere overnight. Prior to chemical testing, culture medium was replaced with 175 uL medium containing 10 uM forskolin to stimulate steroidogenesis for 48 hours. Following prestimulation, forskolin medium was replaced with medium containing test chemical solubilized in DMSO (ensuring a final concentration of 0.1% DMSO). Test chemicals were incubated for 48 hours, then the medium was removed and split into 2 vials containing approximately 75uL each, and stored at -80 C prior to hormone analysis. For steroid quantification, media samples were shipped to OpAns, LLC (Durham, NC) on dry ice, and samples were thawed to room temperature prior to liquid-liquid extraction. Steroid hormones were extracted from media samples using methyl tertbutyl ether (MTBE). An extra derivatization with dansyl chloride was included for estrogen (estrone and estradiol) detection only. Steroid hormones were separated by HPLC, eluted using a reverse phase C18 gradient with electrospray positive ionization, followed by quantification by tandem mass spectrometry (MS/MS). Data were acquired on a MassHunter Workstation Acquisition version B03.01 (Agilent Technologies, Inc.) and processed using MassHunter Quantitative Analysis for QQQ. Accuracy was determined for each hormone analyte from 3 standards to determine upper and lower limits of quantification (ULOQ and LLOQ, respectively) using a 7-point standard curve. Precision and accuracy of the extraction and quantification methods were calculated as the percent relative standard deviation (%RSD) of the spiked standards and percent spiked standard recovered, respectively. […] Test medium was removed following chemical exposure, and cell viability was evaluated in the same wells by MTT. MTT procedures were as follows: after removal of test medium, 500 uL of 0.5 mg/ml of 3-[4,5-dimethylthiazol-2-y]2,5-diphenyltetrazoliumbromide solution was added to the cells. Following a 4-hour incubation at 37 C and 5% CO2 to allow formazan-crystal formation, the MTT solution was removed and blue formazan salt crystals were solubilized using 500uL anhydrous isopropanol with shaking for 20 minutes. Absorbance was read at 570 and 650nm using a Packard Fusion microplate reader. Background correction of absorbance units was used to determine percent change relative to controls. […]
Turning to `CCNc1nc(Cl)nc(NC(C)(C)C)n1`, the compound was classed as inactive.
With `Cc1ccc(N)cc1N`, the result was inactive.
One may read the AC50 as the concentration giving half of the maximal activity seen. As to `N#Cc1c(-c2ccc(Cl)cc2)[nH]c(C(F)(F)F)c1Br`, the AC50 was 0.291 µM (active).
`COP(N)(=S)OC`: the compound was called inactive.
On the same count and under the same terms, the entry for `O=S1(=O)OCC2C(CO1)C1(Cl)C(Cl)=C(Cl)C2(Cl)C1(Cl)Cl` (stereo unspecified) is “inactive”; for `Oc1ccc(I)cc1` it is “inactive”; for `Nc1ccc([N+](=O)[O-])cc1Cl` it is “inactive”.
For the compound `CC(=O)c1ccc(-c2ccccc2)cc1`, the AC50 is 18.9 µM (active).
On to `CO/N=C(/C(=O)OC)c1ccccc1COc1ccccc1C`, for which the result was inactive.
Take `CCCCc1ccc(O)cc1`: the AC50 was 28.3 µM (active).
Regarding `CCOP(=S)(NC(C)C)Oc1ccccc1C(=O)OC(C)C` (stereo unspecified), the AC50 was 6.94 µM (active).
Regarding `CCC(C)(C)c1ccc(O)cc1`, the compound was classed as inactive.
Same read-out and setting: the entry for `CC(C)Nc1ccc(Nc2ccccc2)cc1` is “inactive”; for `c1ccc(OP(Oc2ccccc2)Oc2ccccc2)cc1` it is “inactive”.
As for `O=S(=O)(c1ccc(O)cc1)c1ccc(O)cc1`, the compound was called inactive.
Take `Nc1cc2c3c(c1)C(c1ccccc1)=N[C@@H](NC(=O)c1cccnc1)C(=O)N3CC2`: the AC50 is 18.3 µM (active).
With `CCOP(=S)(OCC)SCn1nnc2ccccc2c1=O`, the compound was called inactive.
On the same count and under the same terms, the value for `CCCCOCCOP(=O)(OCCOCCCC)OCCOCCCC` was “inactive”; that for `ClC(Cl)=C(c1ccc(Cl)cc1)c1ccccc1Cl` was “inactive”; that for `O=P(Oc1ccccc1)(Oc1ccccc1)Oc1ccccc1` was “inactive”.
On to `Nc1ccc(Cl)cc1`, for which the compound was called inactive.
